# Measured values taken from PMC11006913.
# Experiments:
# Assay in all cases: PBM; 200 nM protein, PBS
# Conditions in all cases: dsDNA, one strand shown
# [1] = molecular target: SHOX (Homo sapiens, UniProt O15266 103-189)
# [2] = molecular target: SHOX (Homo sapiens, UniProt O15266 103-189, R173C)
# [3] = molecular target: NKX3-2 (Homo sapiens, UniProt P78367 192-278, P234S)
# [4] = molecular target: NKX3-2 (Homo sapiens, UniProt P78367 192-278)
# [5] = molecular target: PROP1 (Homo sapiens, UniProt O75360 56-141)
# [6] = molecular target: PROP1 (Homo sapiens, UniProt O75360 56-141, R99H)
# [7] = molecular target: PROP1 (Homo sapiens, UniProt O75360 56-141, F88S)
# [8] = molecular target: VAX1 (Homo sapiens, UniProt Q5SQQ9 86-172)
# [9] = molecular target: VAX1 (Homo sapiens, UniProt Q5SQQ9 86-172, T142I)
# [10] = molecular target: VAX1 (Homo sapiens, UniProt Q5SQQ9 86-172, K157R)
# Sequence of VAX1 (Homo sapiens, UniProt Q5SQQ9 86-172, K157R) (Q5SQQ9 86-172 K157R): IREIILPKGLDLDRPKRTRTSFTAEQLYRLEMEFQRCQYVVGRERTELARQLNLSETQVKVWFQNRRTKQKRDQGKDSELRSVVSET
# Sequence of NKX3-2 (Homo sapiens, UniProt P78367 192-278, P234S) (P78367 192-278 P234S): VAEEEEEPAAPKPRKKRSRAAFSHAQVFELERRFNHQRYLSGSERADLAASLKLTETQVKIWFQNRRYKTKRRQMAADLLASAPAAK
# Sequence of SHOX (Homo sapiens, UniProt O15266 103-189) (O15266 103-189): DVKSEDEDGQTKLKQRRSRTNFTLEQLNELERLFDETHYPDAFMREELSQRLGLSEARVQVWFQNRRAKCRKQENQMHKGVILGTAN
# Sequence of SHOX (Homo sapiens, UniProt O15266 103-189, R173C) (O15266 103-189 R173C): as the sequence (O15266 103-189) above, with R71C counted along it
# Sequence of NKX3-2 (Homo sapiens, UniProt P78367 192-278) (P78367 192-278): as the sequence (P78367 192-278 P234S) above, with S43P counted along it
# Sequence of PROP1 (Homo sapiens, UniProt O75360 56-141, F88S) (O75360 56-141 F88S): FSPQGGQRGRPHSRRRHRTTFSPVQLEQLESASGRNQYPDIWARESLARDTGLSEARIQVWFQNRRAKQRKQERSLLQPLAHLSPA
# Sequence of PROP1 (Homo sapiens, UniProt O75360 56-141, R99H) (O75360 56-141 R99H): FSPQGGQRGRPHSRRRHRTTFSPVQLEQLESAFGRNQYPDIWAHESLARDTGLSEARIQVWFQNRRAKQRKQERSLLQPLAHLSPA
# Sequence of PROP1 (Homo sapiens, UniProt O75360 56-141) (O75360 56-141): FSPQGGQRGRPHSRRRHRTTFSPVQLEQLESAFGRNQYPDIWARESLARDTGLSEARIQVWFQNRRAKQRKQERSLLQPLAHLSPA
# Sequence of VAX1 (Homo sapiens, UniProt Q5SQQ9 86-172, T142I) (Q5SQQ9 86-172 T142I): as the sequence (Q5SQQ9 86-172 K157R) above, with T57I, R72K counted along it
# Sequence of VAX1 (Homo sapiens, UniProt Q5SQQ9 86-172) (Q5SQQ9 86-172): as the sequence (Q5SQQ9 86-172 K157R) above, with R72K counted along it
sequence,measurement,setting,value
CTCCGCCA,binding signal,[1],"7.21 upbm affinity estimate (log intensity, higher = more binding, comparable within an allelic series)"
same,binding signal,[2],"7.21 upbm affinity estimate (log intensity, higher = more binding, comparable within an allelic series)"
TCGCGCGA,binding signal,[1],"7.38 upbm affinity estimate (log intensity, higher = more binding, comparable within an allelic series)"
same,binding signal,[2],"7.28 upbm affinity estimate (log intensity, higher = more binding, comparable within an allelic series)"
GAACGCGC,binding signal,[1],"7.22 upbm affinity estimate (log intensity, higher = more binding, comparable within an allelic series)"
same,binding signal,[2],"7.23 upbm affinity estimate (log intensity, higher = more binding, comparable within an allelic series)"
GACAGCCC,binding signal,[1],"7.16 upbm affinity estimate (log intensity, higher = more binding, comparable within an allelic series)"
same,binding signal,[2],"7.16 upbm affinity estimate (log intensity, higher = more binding, comparable within an allelic series)"
CCACCTCG,binding signal,[1],"7.13 upbm affinity estimate (log intensity, higher = more binding, comparable within an allelic series)"
same,binding signal,[2],"7.18 upbm affinity estimate (log intensity, higher = more binding, comparable within an allelic series)"
AGGGTCGG,binding signal,[1],"7.15 upbm affinity estimate (log intensity, higher = more binding, comparable within an allelic series)"
same,binding signal,[2],"7.14 upbm affinity estimate (log intensity, higher = more binding, comparable within an allelic series)"
CCTGAGAG,binding signal,[1],"7.19 upbm affinity estimate (log intensity, higher = more binding, comparable within an allelic series)"
same,binding signal,[2],"7.25 upbm affinity estimate (log intensity, higher = more binding, comparable within an allelic series)"
CCGGGAAA,binding signal,[1],"7.25 upbm affinity estimate (log intensity, higher = more binding, comparable within an allelic series)"
same,binding signal,[2],"7.26 upbm affinity estimate (log intensity, higher = more binding, comparable within an allelic series)"
ATTACCTA,binding signal,[1],"9.59 upbm affinity estimate (log intensity, higher = more binding, comparable within an allelic series)"
same,binding signal,[3],"11.2 upbm affinity estimate (log intensity, higher = more binding, comparable within an allelic series)"
same,binding signal,[4],"11.2 upbm affinity estimate (log intensity, higher = more binding, comparable within an allelic series)"
CCAAGGAG,binding signal,[1],"7.32 upbm affinity estimate (log intensity, higher = more binding, comparable within an allelic series)"
same,binding signal,[2],"7.21 upbm affinity estimate (log intensity, higher = more binding, comparable within an allelic series)"
CCGGGACG,binding signal,[1],"7.24 upbm affinity estimate (log intensity, higher = more binding, comparable within an allelic series)"
same,binding signal,[2],"7.27 upbm affinity estimate (log intensity, higher = more binding, comparable within an allelic series)"
CCAAACGG,binding signal,[1],"7.11 upbm affinity estimate (log intensity, higher = more binding, comparable within an allelic series)"
same,binding signal,[2],"7.21 upbm affinity estimate (log intensity, higher = more binding, comparable within an allelic series)"
CCCCGAAC,binding signal,[1],"7.23 upbm affinity estimate (log intensity, higher = more binding, comparable within an allelic series)"
same,binding signal,[2],"7.26 upbm affinity estimate (log intensity, higher = more binding, comparable within an allelic series)"
CCAGTTTA,binding signal,[1],"8.2 upbm affinity estimate (log intensity, higher = more binding, comparable within an allelic series)"
same,binding signal,[2],"7.55 upbm affinity estimate (log intensity, higher = more binding, comparable within an allelic series)"
GCGGCGGA,binding signal,[1],"7.1 upbm affinity estimate (log intensity, higher = more binding, comparable within an allelic series)"
same,binding signal,[2],"7.11 upbm affinity estimate (log intensity, higher = more binding, comparable within an allelic series)"
ACCCGCCC,binding signal,[1],"7.27 upbm affinity estimate (log intensity, higher = more binding, comparable within an allelic series)"
same,binding signal,[2],"7.22 upbm affinity estimate (log intensity, higher = more binding, comparable within an allelic series)"
GCATTACC,binding signal,[1],"8.63 upbm affinity estimate (log intensity, higher = more binding, comparable within an allelic series)"
same,binding signal,[2],"7.62 upbm affinity estimate (log intensity, higher = more binding, comparable within an allelic series)"
CCAGGGCG,binding signal,[1],"7.04 upbm affinity estimate (log intensity, higher = more binding, comparable within an allelic series)"
same,binding signal,[2],"7.02 upbm affinity estimate (log intensity, higher = more binding, comparable within an allelic series)"
same,binding signal,[5],"6.67 upbm affinity estimate (log intensity, higher = more binding, comparable within an allelic series)"
same,binding signal,[6],"6.55 upbm affinity estimate (log intensity, higher = more binding, comparable within an allelic series)"
same,binding signal,[7],"6.42 upbm affinity estimate (log intensity, higher = more binding, comparable within an allelic series)"
same,binding signal,[3],"10.3 upbm affinity estimate (log intensity, higher = more binding, comparable within an allelic series)"
same,binding signal,[4],"10.2 upbm affinity estimate (log intensity, higher = more binding, comparable within an allelic series)"
CTCCTCCC,binding signal,[1],"7.03 upbm affinity estimate (log intensity, higher = more binding, comparable within an allelic series)"
same,binding signal,[2],"7.12 upbm affinity estimate (log intensity, higher = more binding, comparable within an allelic series)"
CGGCCTGA,binding signal,[1],"7.33 upbm affinity estimate (log intensity, higher = more binding, comparable within an allelic series)"
same,binding signal,[2],"7.17 upbm affinity estimate (log intensity, higher = more binding, comparable within an allelic series)"
GCATGGCC,binding signal,[1],"7.2 upbm affinity estimate (log intensity, higher = more binding, comparable within an allelic series)"
same,binding signal,[2],"7.2 upbm affinity estimate (log intensity, higher = more binding, comparable within an allelic series)"
CACCGGGG,binding signal,[1],"7.32 upbm affinity estimate (log intensity, higher = more binding, comparable within an allelic series)"
same,binding signal,[2],"7.13 upbm affinity estimate (log intensity, higher = more binding, comparable within an allelic series)"
same,binding signal,[5],"6.79 upbm affinity estimate (log intensity, higher = more binding, comparable within an allelic series)"
same,binding signal,[6],"6.87 upbm affinity estimate (log intensity, higher = more binding, comparable within an allelic series)"
same,binding signal,[7],"6.47 upbm affinity estimate (log intensity, higher = more binding, comparable within an allelic series)"
CAACCAGC,binding signal,[1],"7.2 upbm affinity estimate (log intensity, higher = more binding, comparable within an allelic series)"
same,binding signal,[2],"7.18 upbm affinity estimate (log intensity, higher = more binding, comparable within an allelic series)"
CGCTACCC,binding signal,[1],"7.24 upbm affinity estimate (log intensity, higher = more binding, comparable within an allelic series)"
same,binding signal,[2],"7.33 upbm affinity estimate (log intensity, higher = more binding, comparable within an allelic series)"
AGGGAAAC,binding signal,[1],"7.15 upbm affinity estimate (log intensity, higher = more binding, comparable within an allelic series)"
same,binding signal,[2],"7.22 upbm affinity estimate (log intensity, higher = more binding, comparable within an allelic series)"
ACCCGGAC,binding signal,[1],"7.09 upbm affinity estimate (log intensity, higher = more binding, comparable within an allelic series)"
same,binding signal,[2],"7.17 upbm affinity estimate (log intensity, higher = more binding, comparable within an allelic series)"
CCGGGCGA,binding signal,[1],"7.31 upbm affinity estimate (log intensity, higher = more binding, comparable within an allelic series)"
same,binding signal,[2],"7.22 upbm affinity estimate (log intensity, higher = more binding, comparable within an allelic series)"
CCCCTTCC,binding signal,[1],"7.19 upbm affinity estimate (log intensity, higher = more binding, comparable within an allelic series)"
same,binding signal,[2],"7.03 upbm affinity estimate (log intensity, higher = more binding, comparable within an allelic series)"
CCGAAGCG,binding signal,[1],"7.16 upbm affinity estimate (log intensity, higher = more binding, comparable within an allelic series)"
same,binding signal,[2],"7.24 upbm affinity estimate (log intensity, higher = more binding, comparable within an allelic series)"
CCCGGGGC,binding signal,[1],"7.23 upbm affinity estimate (log intensity, higher = more binding, comparable within an allelic series)"
same,binding signal,[2],"7.07 upbm affinity estimate (log intensity, higher = more binding, comparable within an allelic series)"
CGGGCGTC,binding signal,[1],"7.36 upbm affinity estimate (log intensity, higher = more binding, comparable within an allelic series)"
same,binding signal,[2],"7.21 upbm affinity estimate (log intensity, higher = more binding, comparable within an allelic series)"
same,binding signal,[3],"10.6 upbm affinity estimate (log intensity, higher = more binding, comparable within an allelic series)"
same,binding signal,[4],"10.5 upbm affinity estimate (log intensity, higher = more binding, comparable within an allelic series)"
GCCGGGGA,binding signal,[1],"7.02 upbm affinity estimate (log intensity, higher = more binding, comparable within an allelic series)"
same,binding signal,[2],"7.11 upbm affinity estimate (log intensity, higher = more binding, comparable within an allelic series)"
CCGGATGC,binding signal,[1],"6.64 upbm affinity estimate (log intensity, higher = more binding, comparable within an allelic series)"
same,binding signal,[2],"7.08 upbm affinity estimate (log intensity, higher = more binding, comparable within an allelic series)"
same,binding signal,[8],"6.72 upbm affinity estimate (log intensity, higher = more binding, comparable within an allelic series)"
same,binding signal,[9],"6.89 upbm affinity estimate (log intensity, higher = more binding, comparable within an allelic series)"
same,binding signal,[10],"6.77 upbm affinity estimate (log intensity, higher = more binding, comparable within an allelic series)"
AATTAGGC,binding signal,[1],"11.6 upbm affinity estimate (log intensity, higher = more binding, comparable within an allelic series)"
same,binding signal,[2],"9.07 upbm affinity estimate (log intensity, higher = more binding, comparable within an allelic series)"
